# Sampled rows, rich in hits. Any-hit rate of the full collection: about 21%.
# Gal4-VP16 FLuc = VP16 counterscreen qHTS for inhibitors of ROR gamma transcriptional activity; Drosophila S2 Gal4-VP16 UAS-luciferase, luminescence, 20 h; Potency, µM (series often up to 53.6 µM), for inactives: at the highest dose activity, negative = inhibition, usual class: inhibitors; 310,000 compounds, 3.5% hits; AID 2546, 2010;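 further: Gal4-VP16 expression switched on by copper sulfate through the metallothionein promoter; potency means the concentration at half of the fitted maximal effect; nearly all actives have a fitted effect of over 50% in size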
# IL-1B inflam inh = qHTS for Inhibitors of Inflammasome Signaling: IL-1-beta AlphaLISA Primary Screen; THP-1 LPS/ATP IL-1B secretion, AlphaLISA, 16 h; stronger effect = lower value; activity change, % at 57.5 µM; 360,000 compounds, 4.7% hits; in the data active means activity change below about -50%; inconclusive means mostly about -30% to -49%
#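 THP-1 cells pretreated 1 hr with compounds (up to 57.5 uM final), then stimulated with LPS (250 ng/mL final) plus ATP (1.25 mM final); secreted IL-1B measured by AlphaLISA after 16 hr, decreased signal indicating inhibition.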
# ELG1 DNA repair = qHTS screen for small molecules that inhibit ELG1-dependent DNA repair in human embryonic kidney (HEK293T) cells expressing luciferase-tagged ELG1. AID 504467, 2011. HEK293T ELG1-luciferase reporter, luminescence, 16 h; DNA damage induced by 5-fluorouridine. Potency, µM (titrated, usually from 46.1 µM), for inactives: top-dose activity change, negative = inhibition, hits mostly inhibitors. 330,000 compounds, 2.3% hits; further: potency means the concentration at half of the fitted maximal effect; nearly all actives have a fitted effect of over 55% in size
#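 DMSO vehicle served as the neutral condition. Each well held 2,000 cells given 5-fluorouridine plus compound; after 16 hr at 37 °C/5% CO2, ONE-Glo was added and luciferase measured 30 min later.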
# RORgamma inh = qHTS for inhibitors of ROR gamma transcriptional activity. Nuclear receptor ROR-gamma (Mus musculus), P51450. Drosophila S2 Gal4-RORgamma UAS-luciferase reporter, 20 h. Potency, µM (series often up to 53.6 µM), without a hit: top-dose activity change, negative = inhibition, usual class: inhibitors. 310,000 compounds, 5.4% hits; further: potency means the concentration at half of the fitted maximal effect; nearly all actives have a fitted effect of over 60% in size
# Target sequence (P51450 whole entry, looked up, the tested form may be a part): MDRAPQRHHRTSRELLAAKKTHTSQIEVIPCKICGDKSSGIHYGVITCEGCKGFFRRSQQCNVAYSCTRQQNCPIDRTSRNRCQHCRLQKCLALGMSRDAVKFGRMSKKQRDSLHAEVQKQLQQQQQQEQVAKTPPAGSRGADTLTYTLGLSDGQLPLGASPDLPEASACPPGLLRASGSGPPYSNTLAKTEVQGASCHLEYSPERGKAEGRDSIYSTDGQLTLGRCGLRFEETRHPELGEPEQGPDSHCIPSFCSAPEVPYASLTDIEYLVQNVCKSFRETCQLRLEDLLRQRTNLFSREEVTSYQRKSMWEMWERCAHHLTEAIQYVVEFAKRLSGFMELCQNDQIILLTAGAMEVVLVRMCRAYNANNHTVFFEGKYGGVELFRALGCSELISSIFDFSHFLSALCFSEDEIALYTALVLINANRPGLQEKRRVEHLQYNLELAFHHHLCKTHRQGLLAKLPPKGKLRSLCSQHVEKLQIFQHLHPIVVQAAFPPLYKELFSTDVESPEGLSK
#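 Schneider cells (Drosophila), stable Gal4 DBD–ROR gamma + UAS-luc; 1 hr cmpd preincubation; Cu2+ induction 700 uM final; 20 hr ambient; luminescence.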
# TDP1 cell CPT = qHTS for Inhibitors of human tyrosyl-DNA phosphodiesterase 1 (TDP1): qHTS in cells in presence of CPT. chicken DT40 Tdp1-/-;hTDP1 cells + 20 nM CPT, ATP luminescence, 48 h. Potency, µM (highest dose often 46.2 µM), without a hit: at the top dose activity change, negative = growth inhibition, most hits filed as inhibitors. 420,000 compounds, 12% hits. AID 686979, 2013; further: potency means the concentration at half of the fitted maximal effect; nearly all actives have a fitted effect of over 55% in size
#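 Cell growth measured by CellTiter-Glo luminescence after a minimum 48 h, 37 C compound exposure with 20 nM CPT in Tdp1-knockout DT40 cells stably expressing hTDP1, seeded 400/well; qHTS titration format.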
# DT40 TDP1 no CPT = qHTS for Inhibitors of human tyrosyl-DNA phosphodiesterase 1 (TDP1): qHTS in cells in absence of CPT. DT40 Tdp1-/- hTDP1 cells, no CPT, ATP luminescence, 48 h. Potency, µM (titrated, usually from 46.2 µM), without a hit: at the top dose activity change, negative = growth inhibition, most hits filed as inhibitors. 420,000 compounds, 15% hits. AID 686978, 2013; further: potency means the concentration at half of the fitted maximal effect; nearly all actives have a fitted effect of over 55% in size
#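 DT40 Tdp1-/-;hTDP1 cells, no CPT (DMSO vehicle only), 400 cells/well; compounds pin-transferred; ≥48 hr, 37 °C; CellTiter-Glo 30 min RT dark, luminescence read.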
# Active calls of the source: *; ? = inconclusive; / = no result given; [ ] = dose if it differs, or a comment. Unless noted, the call rests on the fitted dose curve; in most records, active means well fitted curve in the direction sought with a large enough effect; inconclusive means small, poorly fitted or top-dose-only effect, or another doubt; inactive means no such curve, though single readings can be large; an effect the other way counts as inactive or inconclusive. On the % scale 0 is the no-effect control and ±100 the full control effect.
SMILES,Gal4-VP16 FLuc,IL-1B inflam inh,ELG1 DNA repair,RORgamma inh,TDP1 cell CPT,DT40 TDP1 no CPT
CNC(=O)COC(=O)c1cccnc1SC,2.0%,-22.2,7.4%,0.9%,0.6%,-12.3%
CC(=O)c1ccccc1OCCOCCOCCOc1ccccc1C(C)=O,3.4%,-16.1,6.2%,18.0%,18.4µM*,?
O=C(CSc1ccc(Br)cc1)N1CCN(C(=O)c2ccco2)CC1,-5.0%,-11.5,-3.4%,37.3%,-2.7%,-7.1%
O=C(O)CCC(=O)N1N=C(c2ccccc2)CC1c1ccc2c(c1)OCO2 (stereo unspecified),-1.9%,19.3,-3.0%,-26.8%,-2.8%,15.1%
Cc1ccc2nc(NC(=O)C3=NN(c4ccccc4)C(=O)CC3)sc2c1,?,-18.1,-23.7%,?,-9.7%,-13.4%
Nc1c(C(=O)c2ccccc2)sc2snc(SCC(=O)c3ccccc3)c12,12.6µM*,-1.7,13.2%,11.2µM*,?,?
COC(=O)[C@@H](Cc1ccccc1)NC(=O)NCCc1c[nH]c2ccccc12,-0.2%,-97.9*,5.0%,?,-0.7%,?
CC(C)Cn1nnnc1S(=O)(=O)Cc1cccc(C#N)c1,5.4%,/,/,-23.1%,/,/
CCOC(=O)c1c(NC(=O)c2cc(=O)c3ccc(C)cc3o2)sc(C)c1C,/,/,/,/,-8.7%,-1.5%
CC(C)[C@H](NC(=O)N1CCn2c1nc1ccccc12)C(=O)N1CCCCC1,-7.4%,11.3,2.5%,-6.1%,-28.9%,-12.5%
Cc1ccc(S(=O)(=O)Cc2ccc(C(=O)N3CCN(c4cc(C)ccc4C)CC3)o2)cc1,4.0%,17.7,-16.1%,11.2%,14.6µM*,11.6µM*
CC(C)[C@@H](COc1ccccc1)N1CCN(Cc2ccccc2)CCC1=O,0.9%,-4.5,-9.0%,-2.1%,11.2µM*,?
CCO[C@@H]1OC(C(=O)Nc2ccccc2)=C[C@H](c2ccc(C(F)(F)F)cc2)[C@H]1CCCO,-0.7%,-11.8,-17.1%,5.8%,?,?
CCOc1ccc(CCNC(=O)CCSCc2ccc(Cl)cc2)cc1OCC,/,/,/,/,?,23.1µM*
COc1ccc(-c2nc3cc(C)ccc3cc2CN(C(=O)c2ccco2)C2CC2)cc1OC,/,/,/,/,-6.5%[9.04 µM],?
Cc1cc(NC(=O)CSc2nc(N)c(NC(=O)c3ccco3)c(=O)[nH]2)no1,-9.6%,-1.8,?,8.9%,-7.0%,24.9%
Cc1nc2ccc(-c3nc4cc(N)ccc4o3)cc2[nH]1,?,-13.8,?,15.8µM*,?,?
CCc1ccc(/C=C2\SC(=S)N(CCCC(=O)Nc3ccc(C(=O)O)cc3)C2=O)cc1,?,0.0,?,3.98µM*,-13.3%,-7.3%
COc1ccccc1C(=O)NC(=O)COC(=O)C1(C)CC1(Cl)Cl (stereo unspecified),/,2.2,4.6%,/,3.1%,1.3%
Cc1c(C)c2ccc(O)c(CN3CCN(C)CC3)c2oc1=O,-10.7%,-28.0,15.3%,-10.8%,4.9%,0.8%
O=C(O)c1ccc(S(=O)(=O)Nc2ccc3c(c2)OCCO3)cc1,-3.1%,10.3,-2.3%,15.3%,6.1%,6.2%
COc1ccc(OC)c(NC(=O)c2cc(OC(C)=O)cc(C(=O)Nc3cc(OC)ccc3OC)c2)c1,-9.2%,-10.3,?,34.3%,?,10.3µM*
O=C(Cn1c(=O)n(Cc2ccco2)c(=O)c2cccnc21)Nc1ccccc1F,/,/,/,/,-27.8%,?
CCOc1ccc2nc(NC(=O)CSc3nc4cccnc4n3C)sc2c1,?,-10.7,0.3%,?,8.2µM*,3.26µM*
COc1ccccc1NC(=O)COC(=O)c1[nH]c(=O)[nH]c(=O)c1N,/,28.5,21.3%,/,-4.2%,7.4%
SMILES,Gal4-VP16 FLuc,IL-1B inflam inh,ELG1 DNA repair,RORgamma inh,TDP1 cell CPT,DT40 TDP1 no CPT
COc1ccc(NC(=O)c2sc3nc[nH]c(=O)c3c2C)cc1Cl,/,/,/,/,-5.4%,-19.1%
CC(C)[C@H](NS(=O)(=O)c1cccc(Cl)c1)C(=O)OCC(=O)N1CCN(c2ccccc2)CC1,-25.1%,-11.0,?,?,23.1µM*,25.9µM*
Cc1cc(C(=O)C(C)Sc2cccc[n+]2[O-])c(C)n1-c1ccc(Cl)cc1 (stereo unspecified),-18.8%,-101.0*,-18.1%,?,2.91µM*,2.91µM*
CCNC(=S)Nc1ccc(Cl)c([N+](=O)[O-])c1,10.9%,-88.9*,-10.7%,-24.8%,-16.0%,?
Cn1c(=O)c(=O)n(C)c2cc(S(=O)(=O)N3CCC(Cc4ccccc4)CC3)ccc21,-5.5%,13.0,3.1%,-0.1%,-5.7%,-22.7%
CCOC(=O)CCCCC(=O)c1[nH]c(=O)[nH]c1CN1CCOCC1,-3.1%,-74.3*,3.3%,0.3%,7.0%,2.4%
CCOC(=O)[C@]12CCC=C1N(CCC1=CCCCC1)C(=O)[C@H](CC(=O)NCc1cccc(C(F)(F)F)c1)C2,/,-21.5,/,/,?,20.6µM*
CN(C)S(=O)(=O)c1cccc(NC(=O)CSc2nc3ccccc3n2-c2ccccc2)c1,4.2%,-10.9,18.4µM*,35.9%,?,25.9µM*
O=C(CN1CCN(c2ccc(Cl)cc2)CC1)Nc1ccc(Cl)c(C(F)(F)F)c1,/,/,/,/,?,16.4µM*
O=C(NCCc1ccccc1)N1c2ccccc2Sc2ccccc21,-1.6%,-10.6,-24.7%,61.2%,?,16.4µM*
O=C(Nc1ccc2nn(-c3ccc(F)cc3)nc2c1)c1cccc2c(Cl)cccc12,/,/,/,/,10.3µM*,20.6µM*
Cc1ccccc1NS(=O)(=O)c1cc2c(cc1C)N(C)CCO2,9.0%,16.0,1.7%,13.8%,-21.4%,?
Cc1occc1C(=O)N/N=C/c1c(O)ccc2ccccc12,17.8µM*,124.7,?,3.98µM*,0.651µM*,1.03µM*

# From PubChem BioAssay
